Assay results as given in PubChem BioAssay (Tox21).
Values joined by “and” are separate entries in the source; they are usually repeats but may differ in a detail not shown here. Identical values can stand only once. Results filed as inconclusive are left out. Some structures have more than one record in an assay (separate samples or runs), and their calls can disagree. Active and inactive are the calls of the source. Calls follow the shape of the full dose curve.

Columns and labels:
[1] = molecular target: Acetylcholinesterase (Homo sapiens) (UniProt P22303); assay: Acetylcholinesterase (AChE) small molecule antagonists: colormetric cell-based qHTS assay (AID 1347395); also: nearly all actives have a fitted effect of over 30% in size; also: potency is read from the fitted curve at half-maximal effect
Procedure, shortened: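 In this cell-based qHTS, attached SH-SY5Y cells were treated with test chemicals for 30 min, after which acetylthiocholine hydrolysis was followed by DTNB colour development over 90 min at 37 C.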

[2] = molecular target: Acetylcholinesterase (Homo sapiens) (UniProt P22303); assay: Acetylcholinesterase (AChE) small molecule antagonists: enzyme-based qHTS assay (AID 1347397); conditions: Potency: AChE enzyme activity inhibition; outcome: AChE enzyme activity inhibition; also: nearly all actives have a fitted effect of over 55% in size; also: potency is read from the fitted curve at half-maximal effect
Procedure, shortened: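 In this quantitative HTS, compounds from the Tox21 10K collection were preincubated 30 min at ambient temperature with recombinant human AChE dispensed at 50 mU/mL. Hydrolysis of acetylthiocholine was then followed for 10 min by DTNB colour development.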

[3] = molecular target: Acetylcholinesterase (Homo sapiens) (UniProt P22303); assay: Acetylcholinesterase (AChE) small molecule antagonists: fluorescence cell-based qHTS assay (AID 1347398); conditions: Potency: AChE activity; outcome: AChE activity; also: nearly all actives have a fitted effect of over 50% in size; also: potency is read from the fitted curve at half-maximal effect
Procedure, shortened: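 Cells (SH-SY5Y) attached overnight, were dosed with compound or DMSO vehicle for 30 min at 37 C, and then incubated 40 min at room temperature with acetylthiocholine and Thiolite Green; green fluorescence indexed AChE activity.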

[4] = molecular target: Acetylcholinesterase (Homo sapiens) (UniProt P22303); assay: Acetylcholinesterase (AChE) small molecule antagonists: enzyme-based qHTS assay with human liver microsomes (AID 1347399); conditions: Potency: qHTS inhibition; outcome: qHTS inhibition; also: nearly all actives have a fitted effect of over 60% in size
Procedure, shortened: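 Recombinant human AChE (50 mU/mL in the enzyme mix) and human liver microsomes (0.25 mg/mL final) were preincubated with compound and NADPH (0.25 mg/mL final) for 30 min at 37 C. Acetylthiocholine/DTNB was then added; thiocholine was read colorimetrically after 10 min at room temperature.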
% is scaled to controls: 0 for no effect and ±100 for the full control effect.

Acetylcholinesterase (Homo sapiens), sequence (P22303 whole entry, looked up): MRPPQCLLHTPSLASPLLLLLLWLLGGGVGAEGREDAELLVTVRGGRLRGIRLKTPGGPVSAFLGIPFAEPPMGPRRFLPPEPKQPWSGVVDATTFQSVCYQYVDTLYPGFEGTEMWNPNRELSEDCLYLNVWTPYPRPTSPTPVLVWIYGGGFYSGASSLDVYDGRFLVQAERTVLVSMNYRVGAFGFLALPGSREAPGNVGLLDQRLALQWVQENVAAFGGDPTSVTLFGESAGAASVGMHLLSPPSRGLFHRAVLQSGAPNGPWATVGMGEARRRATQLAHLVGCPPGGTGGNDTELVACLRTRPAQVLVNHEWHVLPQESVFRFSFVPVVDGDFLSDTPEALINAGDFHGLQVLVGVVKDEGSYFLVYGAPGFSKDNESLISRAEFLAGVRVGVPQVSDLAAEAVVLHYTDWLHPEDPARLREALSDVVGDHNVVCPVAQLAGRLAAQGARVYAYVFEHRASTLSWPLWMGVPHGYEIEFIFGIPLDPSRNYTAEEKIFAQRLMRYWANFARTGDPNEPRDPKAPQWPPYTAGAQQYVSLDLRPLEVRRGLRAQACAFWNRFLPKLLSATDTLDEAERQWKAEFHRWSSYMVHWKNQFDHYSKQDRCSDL

Oc1cc(O)c2c(c1)O[C@H](c1ccc(O)c(O)c1)[C@H](O)C2
inactive: Potency [1] | Potency [2] | Potency [3] | Potency [4]

COC(=O)c1ccccc1C(=O)O
inactive: Potency [1] | Potency [2] | Potency [3] | Potency [4]

CN(C)c1ccc(C2(c3ccc(N(C)C)cc3)OC(=O)c3cc(N(C)C)ccc32)cc1
inactive: Potency [1] | Potency [2] | Potency [3] | Potency [4]

O=C(c1ccc(O)c(O)c1)c1ccc(O)cc1O
inactive: Potency [1] | Potency [2] | Potency [3] | Potency [4]

CC(C)(C)C(=O)OCOC(=O)[C@@H]1N2C(=O)[C@@H](NC(=O)[C@H](N)c3ccccc3)[C@H]2SC1(C)C
inactive: Potency [1] | Potency [2] | Potency [3] | Potency [4]

OC[C@H]1O[C@H](O[C@H]2O[C@H](CO)[C@@H](O)[C@H](O)[C@H]2O)[C@H](O)[C@@H](O)[C@@H]1O
inactive: Potency [1] | Potency [2] | Potency [3] | Potency [4]

CCC(CC)C(=O)O
inactive: Potency [1] | Potency [2] | Potency [3] | Potency [4]

C=C(C)C1CC=C(C)CC1 (stereo not given)
inactive: Potency [1] | Potency [2] | Potency [3] | Potency [4]

Cc1ccc(Nc2c(F)cccc2Cl)c(CC(=O)O)c1
inactive: Potency [1] | Potency [2] | Potency [3] | Potency [4]

CCOc1c(N2CCOCC2)cnn(C)c1=O
inactive: Potency [1] | Potency [2] | Potency [3] | Potency [4]

C[C@@H](O[C@H]1OCCN(Cc2n[nH]c(=O)[nH]2)[C@H]1c1ccc(F)cc1)c1cc(C(F)(F)F)cc(C(F)(F)F)c1
inactive: Potency [1] | Potency [2] | Potency [3] | Potency [4]

NNc1nnc(NN)c2ccccc12
inactive: Potency [1] | Potency [2] | Potency [3] | Potency [4]

COC(=O)Nc1nc2ccc(S(=O)c3ccccc3)cc2[nH]1 (stereo not given)
inactive: Potency [1] | Potency [2] | Potency [3] | Potency [4]

O=c1[nH]c(=O)n([C@H]2C[C@H](O)[C@@H](CO)O2)cc1Br
inactive: Potency [1] | Potency [2] | Potency [3] | Potency [4]

CCCC(=O)CC
inactive: Potency [1] | Potency [2] | Potency [3] | Potency [4]

CN(C)CCCCl
inactive: Potency [1] | Potency [2] | Potency [3] | Potency [4]

CCCCOC(O)CC (stereo not given)
inactive: Potency [1] | Potency [2] | Potency [3] | Potency [4]

O=C(O)c1nc(Cl)c(Cl)c(Cl)c1Cl
inactive: Potency [1] | Potency [2] | Potency [3] | Potency [4]

CC(C)(C)C(=O)c1ccccc1
inactive: Potency [1] | Potency [2] | Potency [3] | Potency [4]

Oc1ccc(N=Nc2ccccc2)cc1
inactive: Potency [1] | Potency [2] | Potency [3] | Potency [4]

CCCC(=O)O[C@]1(C(=O)CO)CC[C@H]2[C@@H]3CCC4=CC(=O)CC[C@]4(C)[C@H]3[C@@H](O)C[C@@]21C
inactive: Potency [1] | Potency [2] | Potency [3] | Potency [4]

Nc1c(Cl)cc(Cl)cc1Cl
inactive: Potency [1] | Potency [2] | Potency [3] | Potency [4]

O=C1OC2(c3ccccc31)c1ccc(O)c(Br)c1Oc1c2ccc(O)c1Br
inactive: Potency [1] | Potency [2] | Potency [3] | Potency [4]

CN1CCN(N)CC1
inactive: Potency [1] | Potency [2] | Potency [3] | Potency [4]

CSc1ccc2c(c1)N(CCC1CCCCN1C)c1ccccc1S2 (stereo not given)
active: Potency [1] 70.7 µM | Potency [3] 31.6 µM
inactive: Potency [4]
79.3 µM (active) and inactive: Potency [2]

COCCCN
inactive: Potency [1] | Potency [2] | Potency [3] | Potency [4]

CCCO[Si](OCCC)(OCCC)OCCC
inactive: Potency [1] | Potency [2] | Potency [3] | Potency [4]

CC(=O)CC(=O)c1ccccc1
inactive: Potency [1] | Potency [2] | Potency [3] | Potency [4]

CNC(=O)N(c1ccccc1)c1ccccc1
inactive: Potency [1] | Potency [2] | Potency [4]
active: Potency [3] 35.7 µM

N[C@H](C(=O)O)c1ccc(O)cc1
inactive: activity, negative = inhibition [1] 0% [at 23.6 µM] | activity change, negative = inhibition [2] 0.185% [at 23.6 µM] | activity change, negative = inhibition [3] 10.4% [at 23.8 µM] | activity change, negative = inhibition [4] -0.0013% [at 23.6 µM]

CN(C)C(=O)CNC(=O)Cc1ccccc1
inactive: Potency [1] | Potency [2] | Potency [3] | Potency [4]

O=C1C=CC(=O)O1
inactive: Potency [1] | Potency [2] | Potency [3] | Potency [4]

O=C1c2cccc3c2[C@H](CCC3)CN1[C@@H]1CN2CCC1CC2
inactive: Potency [1] | Potency [2] | Potency [3] | Potency [4]

C[C@H]1C[C@H]2[C@@H]3CCC4=CC(=O)C=C[C@]4(C)[C@@]3(F)[C@@H](O)C[C@]2(C)[C@@]1(O)C(=O)COP(=O)(O)O
inactive: Potency [1] | Potency [2] | Potency [3] | Potency [4]

CCCCCCC(=O)c1ccccc1
inactive: Potency [1] | Potency [2] | Potency [3] | Potency [4]

OC[C@H]1O[C@H](O[C@]2(CCl)O[C@H](CCl)[C@@H](O)[C@@H]2O)[C@H](O)[C@@H](O)[C@H]1Cl
inactive: Potency [1] | Potency [2] | Potency [3] | Potency [4]

CN/C(=C\[N+](=O)[O-])NCCSCc1csc(CN(C)C)n1
inactive: Potency [4]
active: Potency [1] 11.2 µM and 13.8 µM | Potency [2] 35.6 µM and 27.5 µM | Potency [3] 35.6 µM

C/C=C/c1ccc(OC)c(OC)c1
inactive: Potency [1] | Potency [2] | Potency [3] | Potency [4]

O=C(O)c1ccccc1-n1cc(C(=O)O)c(=O)c2cc(Nc3c(F)cc(F)cc3Cl)c(Cl)cc21
inactive: Potency [1] | Potency [2] | Potency [3] | Potency [4]

O=C(CS)Nc1ccccc1
inactive: Potency [1] | Potency [2] | Potency [3] | Potency [4]

CCOC(=O)N1CCC(n2c(=O)[nH]c3cc(Cl)ccc32)CC1
inactive: Potency [1] | Potency [2] | Potency [3] | Potency [4]

CC(CNC1CCCCC1)OC(=O)c1ccccc1 (stereo not given)
inactive: Potency [1] | Potency [2] | Potency [3] | Potency [4]

CCCCNC(=O)NCCCC
inactive: Potency [1] | Potency [2] | Potency [3] | Potency [4]

CC(C)(C)c1cc(/C=C2\SC(=N)NC2=O)cc(C(C)(C)C)c1O
inactive: outcome [1] | outcome [2] | outcome [3] | outcome [4]

CCCCCC1C(=O)CCC1CC(=O)OC (stereo not given)
inactive: Potency [1] | Potency [2] | Potency [3] | Potency [4]

NS(=O)(=O)c1ccc(NC(=O)CCC(=O)O)cc1
inactive: Potency [1] | Potency [2] | Potency [3] | Potency [4]

CC(C)[C@H]1CC[C@@H](C)CC1=O
inactive: Potency [1] | Potency [2] | Potency [3] | Potency [4]

CCCCCCCCCCCCCCBr
inactive: Potency [1] | Potency [2] | Potency [3] | Potency [4]

O=C=NCc1cccc(CN=C=O)c1
inactive: activity, negative = inhibition [1] -0.545% [at 23.6 µM] | activity change, negative = inhibition [2] 0.393% [at 23.6 µM] | activity change, negative = inhibition [3] -0.0492% [at 23.8 µM] | activity change, negative = inhibition [4] 0.648% [at 23.6 µM]

NS(=O)(=O)c1cc2c(cc1Cl)NC=NS2(=O)=O
inactive: Potency [1] | Potency [2] | Potency [3] | Potency [4]

CCCCCCCCCCCCCCCCCCN(C)C
inactive: Potency [1] | Potency [2] | Potency [3] | Potency [4]

C1CN(CCOCCN2CCOCC2)CCO1
inactive: Potency [1] | Potency [2] | Potency [3] | Potency [4]

Nc1ncnc2c1ncn2[C@@H]1O[C@H](CO)[C@@H](O)[C@H]1O
inactive: Potency [1] | Potency [2] | Potency [3] | Potency [4]

C=CC(=O)OCCOCCOC(=O)C=C
inactive: Potency [1] | Potency [2] | Potency [3] | Potency [4]

Nc1ccc2c(c1)C(=O)c1ccccc1C2=O
inactive: Potency [1] | Potency [2] | Potency [3] | Potency [4]

Cc1cc(C)c(/C=C2\C(=O)Nc3ccccc32)[nH]1
inactive: Potency [1] | Potency [2] | Potency [3] | Potency [4]

CC(=O)c1ccc2c(c1)N(CCCN(C)C)c1ccccc1S2
inactive: Potency [1] | Potency [2] | Potency [3] | Potency [4]

Cc1nn(C)c(Oc2ccccc2)c1/C=N/OCc1ccc(C(=O)OC(C)(C)C)cc1
inactive: Potency [1] | Potency [2] | Potency [3] | Potency [4]

CC(C)(C)NC[C@H](O)COc1cccc2c1CCCC2=O
inactive: Potency [1] | Potency [2] | Potency [3] | Potency [4]

CC(=O)OC[C@H]1O[C@@H](OC(C)=O)[C@H](OC(C)=O)[C@@H]1OC(C)=O
inactive: Potency [1] | Potency [2] | Potency [3] | Potency [4]
